Screening data as filed in PubChem BioAssay.
IL-1B inflam inh: blocks inflammasome-driven IL-1 beta release. THP-1 LPS/ATP IL-1B secretion, AlphaLISA, 16 h; hits give low values. activity change, % at 57.5 µM. hit rate 4.7% among 360,000. AID 743279; in the data active means activity change below about -50%; inconclusive means mostly about -30% to -49%
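Secreted IL-1B measured by AlphaLISA bead assay after 16 h compound exposure of THP-1 cells; compounds (final up to 57.5 uM) added 1 h before LPS (250 ng/mL) and ATP (1.25 mM) stimulation; lower signal means less secretion.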
DT40 TDP1 no CPT: qHTS for Inhibitors of human tyrosyl-DNA phosphodiesterase 1 (TDP1): qHTS in cells in absence of CPT | Potency, µM (titrated, usually from 46.2 µM), for inactives: at the highest dose activity change, negative = growth inhibition, usual class: inhibitors | AID 686978, 2013 | hit rate 15% among 420,000 | DT40 Tdp1-/- hTDP1 cells, no CPT, ATP luminescence, 48 h; further: potency means the concentration at half of the fitted maximal effect; nearly all actives have a fitted effect of over 55% in size
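Growth of hTDP1-complemented DT40 Tdp1-knockout cells is measured by ATP luminescence after at least 48 hr compound exposure at 37 °C, with DMSO substituting for the 20 nM CPT used in the parallel screen.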
TDP1 cell CPT: DT40-hTDP1 cell growth loss with CPT; chicken DT40 Tdp1-/-;hTDP1 cells + 20 nM CPT, ATP luminescence, 48 h; Potency, µM (top dose mostly 46.2 µM), inactives show at the top dose activity change, negative = growth inhibition, most hits filed as inhibitors; hit rate 12% among 420,000; further: potency means the concentration at half of the fitted maximal effect; nearly all actives have a fitted effect of over 55% in size
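Chicken DT40 Tdp1-/- cells stably complemented with human TDP1 were seeded at 400 cells/well in medium containing 20 nM camptothecin, exposed to pin-transferred compounds, and grown at 37 °C for at least 48 hr. Viability was read as ATP luminescence.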
uPA generation: blocks generation of uPA at the cell surface. cell surface uPA generation assay, qHTS. Potency, µM (series often up to 38.3 µM), without a hit: at the top dose activity change, negative = inhibition, usual class: inhibitors. hit rate 0.31% among 330,000; active means well fitted inhibition curve with a large enough effect; inconclusive means small, poorly fitted or top-dose-only effect; inactive means no such curve, though single readings can be large or run the other way; tested in mouse RAW 264.7 cells; further: potency means the concentration at half of the fitted maximal effect; nearly all actives have a fitted effect of over 55% in size
HT1080 IDH1KD tx: kills HT-1080 cells with IDH1 knockdown | HT-1080 IDH1 knockdown viability, ATP luminescence, 48 h | Potency, µM (doses to about 46.1 µM), inactives show at the highest dose activity, negative = toxicity, actives largely listed as cytotoxic | hit rate 2% among 360,000;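 further: potency means the concentration at half of the fitted maximal effect; 0% = DMSO wells and -100% = cell-free medium wells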
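After a 2 h attachment period, IDH1KD HT-1080 cells took pin-transferred compound for 48 h at 37 °C; ATP-based luminescence after 10 min room-temperature reagent incubation reported viability.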
HT1080-NT tox: kills 2HG-producing HT-1080-NT fibrosarcoma cells; HT-1080-NT fibrosarcoma viability, CellTiter-Glo ATP luminescence, 48 h; hit rate 1.6% among 360,000; Potency, µM (top dose mostly 46.1 µM), inactives show at the highest dose activity, negative = less viability, hits mostly cytotoxic;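 further: NT is the 2HG producing partner of a matched IDH1 knockdown line; potency means the concentration at half of the fitted maximal effect; 0% = DMSO-treated cells and -100% = media-only wells without cells; nearly all actives have a fitted effect of over 55% in size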
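Luminescent CellTiter-Glo readout after 48 hours of compound exposure at 37 degrees C defined viability of HT-1080-NT cells. Activity was normalized to DMSO wells and cell-free media wells; concentration-response curves were fitted and assigned curve classes.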
Starred values were filed as active, the others as inactive; ? = inconclusive; · = no result shown; [ ] = dose if it differs, or a comment. In the library only some 19% were active in any assay of this set; here they are far more common. Unless noted, the call rests on the fitted dose curve; in most records, active means well fitted curve in the direction sought with a large enough effect; inconclusive means small, poorly fitted or top-dose-only effect, or another doubt; inactive means no such curve, though single readings can be large; an effect the other way counts as inactive or inconclusive. Unless noted, on the % scale 0 is the no-effect control and ±100 the full control effect.

SMILES	IL-1B inflam inh	DT40 TDP1 no CPT	TDP1 cell CPT	uPA generation	HT1080 IDH1KD tx	HT1080-NT tox
CCOc1cc(CN2CCN(CCOCCO)CC2)ccc1OC	5	1%	-5%	2%	-2%[9.24 µM]	-2%
Cc1ccc(C)c(C(=O)C[n+]2cccc(Br)c2)c1	·	?	7%	·	·	·
CCOC(=O)CCCc1sc(N)nc1-c1[nH]c(=O)[nH]c1C	-83*	-3%	?	-14%	4%	-5%
CCn1c(C(=O)N2CCC(C(=O)N3CCN(c4ccccn4)CC3)CC2)cc2sccc21	-25	26µM*	?	-29%	-1%	17%
CCCN(CC1CC1)c1nc(N)c2c(N)nc(OC)cc2c1C#N	-27	23µM*	16µM*	-6%	-22%	-29%
CC(C(=O)NCc1ccccc1)N(Cc1ccccc1Cl)C(=O)c1snc(C(N)=O)c1N (configuration not stated)	-75*	-17%	?	4%	0%	-13%
O=C(Nc1cccc(Br)c1)c1ccc(CN2CCc3ccccc3C2)cc1	0	16µM*	?	14%	?	16µM*
Cc1cccc(C)c1OCC(=O)NCC1(N2CCOCC2)CCCCC1	·	?	16µM*	·	·	·
COc1ccc(-c2ccc3oc(-c4ccc(OC)cc4)c(C#CC4(O)CCCCC4)c3c2)cc1	33	?	?	16%	9%	4%
COC(=O)c1c(NC(=O)c2nc(SCc3cccc(C)c3)ncc2Cl)sc2c1CCCC2	·	-3%	-20%	·	·	·
CCN(CC(=O)Nc1ccc(OC)cc1)C(=O)c1ccc2[nH]c3c(c2c1)CC(C)CC3 (configuration not stated)	?	?	?	0%	-22%	-18%
Cc1ccc(C(=O)c2cnc3cc4c(cc3c2S(=O)(=O)c2ccccc2)OCCO4)cc1	-79*	23µM*	18µM*	-12%	-27%	-24%
COc1ccc(CCNC2CC(=O)N(CCc3ccc(OC)c(OC)c3)C2=O)cc1OC (configuration not stated)	-3	0%	-5%	0%	-12%	-5%
O=C(CCNC(=O)c1ccc([N+](=O)[O-])cc1)Nc1ccc(F)cc1F	-16	10%	-16%	10%	15%	21%
CCN(C(=O)C1CCC(CNS(=O)(=O)c2cccc3nsnc23)CC1)c1ccc(C)c(C)c1 (configuration not stated)	·	26µM*	?	·	·	·
COc1ccc(C(CNC(=O)c2[nH]c(C)c(C(C)=O)c2C)N2CCOCC2)cc1 (configuration not stated)	8	-16%	-27%	15%	14%	1%
CCCCNC(=O)C(CC)Sc1nnc(-c2cccc(F)c2)c(-c2cccc(F)c2)n1 (configuration not stated)	·	?	16µM*	·	·	·
O=C(NCCN1CCOCC1)c1cccc(NS(=O)(=O)c2ccc(Br)cc2)c1	-2	-8%	-25%	1%	-6%	0%
CCc1ccc(C2CC(=O)Oc3c2c(=O)n(C)c2ccccc32)cc1 (configuration not stated)	·	0%	2%	·	·	·
Cc1ccccc1C(=O)NC(C(=O)Nc1nc2c(s1)CCCC2)C(C)C (configuration not stated)	-12	26µM*	26µM*	-3%	-2%	-5%
CCOc1ccc(N=C2NC(=O)S/C2=C\c2ccc(Cl)cc2)cc1	-12	-15%	-23%	-6%	?	-5%
O=C(Nc1ccc2nc(SCC(=O)N3CCOCC3)sc2c1)c1cccc(F)c1	·	21µM*	23µM*	·	·	·
CCCCCCNc1c([N+](=O)[O-])c(=O)sc2ccccc12	37	?	?	-5%	-13%	?
CCc1nc2c(OCc3ccc(F)c(F)c3)cccn2c1N(C)C(=O)c1cccs1	-6	23µM*	?	·	-4%	-1%
CCN(CC)CCP(=O)(c1ccccc1)c1ccccc1	7	0%	-6%	-1%	2%[9.24 µM]	7%
SMILES	IL-1B inflam inh	DT40 TDP1 no CPT	TDP1 cell CPT	uPA generation	HT1080 IDH1KD tx	HT1080-NT tox
Cc1cc(C)cc(OCC(=O)N(Cc2ccco2)Cc2ccccc2Cl)c1	·	21µM*	21µM*	·	·	·
C/C(=N/NC(=O)c1ccc(C(C)(C)C)cc1)c1ccccn1	84	0.23µM*	0.46µM*	11%	5.8µM*	7.3µM*
Cc1c(CCNC(=O)C(C)(C)C)sc2nc(-c3ccc(F)cc3)nn12	·	26µM*	?	·	·	·
CC(C)(C)c1csc(NC(=O)c2cccnc2)n1	?	?	-24%	2%	-16%	-17%
CC(=O)Nc1cccc(-c2csc(C(O)c3ccccc3)n2)c1 (configuration not stated)	27	-14%	?	·	0%	4%
CC(C)OC(=O)N(C)C[C@@H]1OCc2ccccc2-c2c(n(C)c3ccccc23)C(=O)N([C@@H](C)CO)C[C@H]1C	13	-2%	-2%	·	0%	12%
CC(C)[C@@H](CO)NS(=O)(=O)c1ccc(Br)cc1F	-7	-18%	6%	11%	8%	6%
Cc1cc(Cl)c(S(=O)(=O)N2CCCC2)cc1OCC(=O)NC1CCCCC1	-22	18µM*	15µM*	-5%	-16%	-1%
O=C(CCc1nnc2ccc(NCc3ccccc3)nn12)NC1CCCCC1	-11	20%	-30%	-2%	4%	8%
CCCc1cc(=O)[nH]c(Nc2cc(Cl)cc(Cl)c2)n1	·	16µM*	15µM*	·	·	·
CC(=O)c1cccc(-c2ccnc3c2CC(C(=O)Nc2cccnc2)O3)c1 (configuration not stated)	59	-23%	3%	·	-7%	-5%
COc1ccccc1C(=O)Nc1ccc2oc(-c3ccc(F)cc3)nc2c1	16	?	18µM*	1%	-10%	-3%
Cc1ccc(-c2c(C(=O)NCCc3ccccc3)oc(=O)c3ccccc23)cc1	·	?	15µM*	·	·	·
